Here are results for twelve compounds from PubChem BioAssay (NCI).

Among the test systems are NCI-H23 lung; NCI-H226 lung; NCI-H322M lung; HOP-62 NSCLC; NCI-H460 lung; HOP-92 NSCLC; NCI-H522 lung; A549/ATCC NSCLC; 786-0 renal; COLO 205 colon.
Assay in all cases: NCI-60 one-dose screen, 48 h (100 = growth as untreated, 0 = no growth, -100 = all killed)
Common to all, as to details: 10 µM unless noted

This is part of a sample that, as a whole, favours compounds with a hit. Of some 83,000 tested, about 20% had one in any assay.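 Step 1: grow cells in 96-well plates. Step 2: add test compound at a single concentration. Step 3: incubate 48 h. Step 4: record percent growth.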 A number with no mark means an inactive call. Active and inactive are the calls of the source. Rule for the calls: active = growth percent below 10; inactive = the rest.

As to `CC(C)(C)OC(=O)N1C=C/C(=C\Cn2cc(-c3ccccc3)nn2)CC1`, the growth is 65% with NCI-H23 lung; 72% with NCI-H226 lung; 80.9% with NCI-H322M lung; 89.3% in the test on HOP-62 NSCLC; 84.7% with NCI-H460 lung; 62.9% with HOP-92 NSCLC. In addition, the growth with NCI-H522 lung is 74.6%; in the test with A549/ATCC NSCLC, 83.8%; in the test on 786-0 renal it was 79.6%; in the test on COLO 205 colon, 109%.
Consider `C=C(C)[C@@H]1CC[C@]2(c3ncc(C)o3)CC[C@]3(C)[C@H](CC[C@@H]4[C@@](C)(CCC#N)[C@H](C(=C)C)CC[C@]43C)[C@@H]12`, for which the growth in the test on NCI-H23 lung was -68.1% [100 µM] (active); in the test with NCI-H226 lung, -55.2% [100 µM] (active); in the test on NCI-H322M lung it was -83.5% [100 µM] (active); in the test with HOP-62 NSCLC it was -86.1% [100 µM] (active); in the test with NCI-H460 lung, -71.4% [100 µM] (active); with HOP-92 NSCLC it was -85.7% [100 µM] (active). Also, the growth is -85.4% [100 µM] (active) in the test with NCI-H522 lung, -84.8% [100 µM] (active) with A549/ATCC NSCLC, -85.6% [100 µM] (active) with 786-0 renal and -82% [100 µM] (active) in the test with COLO 205 colon.
`C=C(C)[C@@H]1CC[C@]2(C)[C@H](CC=C3[C@@H]4[C@@H](C)[C@H](C)CC[C@]4(C(N)=O)CC[C@]32C)[C@@]1(C)CCC#N`: the growth with NCI-H23 lung is 6.47% [100 µM] (active); in the test with NCI-H226 lung, -22.2% [100 µM] (active); in the test on NCI-H322M lung it was 0.378% [100 µM] (active); in the test on HOP-62 NSCLC, -1.03% [100 µM] (active); with NCI-H460 lung it was -38.4% [100 µM] (active); with HOP-92 NSCLC, -37.7% [100 µM] (active). Further, the growth in the test on NCI-H522 lung is -6.12% [100 µM] (active); with A549/ATCC NSCLC it was 9.82% [100 µM] (active); in the test with 786-0 renal, -36.5% [100 µM] (active); in the test with COLO 205 colon, -78.9% [100 µM] (active).
On to `COc1c(B(O)O)cccc1-c1nc2ccc3[nH]ncc3c2c2c1CCC2`, for which the growth with NCI-H23 lung is 75.5%; in the test with NCI-H226 lung, 68.3%; in the test with NCI-H322M lung it was 57.6%; in the test with HOP-62 NSCLC, 48.7%; in the test on NCI-H460 lung, 47.9%; in the test with HOP-92 NSCLC, 72.1%. Moreover, the growth in the test on NCI-H522 lung was 62.7%; with A549/ATCC NSCLC, 60.2%; in the test with 786-0 renal, 55.7%; in the test with COLO 205 colon, 66.2%.
In the case of `N#C/C(C(=O)c1ccccc1)=C1/C(=O)Nc2ccc(F)cc21`, the growth is 98.4% in the test with NCI-H23 lung; 95.4% with NCI-H226 lung; 108% in the test on NCI-H322M lung; 84.8% with HOP-62 NSCLC; 106% in the test with NCI-H460 lung; 115% with HOP-92 NSCLC. Further, the growth is 96.6% in the test on NCI-H522 lung, 105% with A549/ATCC NSCLC, 101% with 786-0 renal and 119% in the test on COLO 205 colon.
`CC(C)=CCC[C@](C)(O)[C@H]1CC[C@]2(C)[C@@H]1CC[C@@H]1[C@@]3(C)CC[C@H](OC(=O)CCC(=O)O)C(C)(C)[C@@H]3CC[C@]12C`: the growth in the test with NCI-H23 lung is 16.9% [100 µM]; in the test with NCI-H226 lung, 27.4% [100 µM]; in the test on NCI-H322M lung it was 27.4% [100 µM]; with HOP-62 NSCLC, -5.43% [100 µM] (active); with NCI-H460 lung, 4.47% [100 µM] (active); in the test with HOP-92 NSCLC, 13.3% [100 µM]. The growth is 9.19% [100 µM] (active) in the test on NCI-H522 lung, 19.5% [100 µM] with A549/ATCC NSCLC, 23% [100 µM] in the test on 786-0 renal and 12.9% [100 µM] in the test on COLO 205 colon.
As to `CCCCOC(=O)c1c(C)[nH]c(/C=C2\N=C(c3ccc[nH]3)C=C2OC)c1C`, the growth in the test with NCI-H23 lung is -11.3% (active); with NCI-H226 lung, -0.091% (active); in the test on NCI-H322M lung, -10.5% (active); with HOP-62 NSCLC it was 2.13% (active); in the test on NCI-H460 lung it was 6.62% (active); with HOP-92 NSCLC, -17% (active). Further, the growth is -41.3% (active) in the test on NCI-H522 lung, -9.07% (active) in the test with A549/ATCC NSCLC, -32.6% (active) in the test on 786-0 renal and -29.2% (active) with COLO 205 colon.
Consider `Cn1cc(-c2noc(-c3cn(C)c4ncc(F)cc34)n2)c2cc(Cl)ccc21`, for which the growth in the test on NCI-H23 lung is 81.3%; with NCI-H226 lung, 95.7%; with NCI-H322M lung, 50.3%; in the test on HOP-62 NSCLC it was 68.4%; with NCI-H460 lung it was 2.39% (active); in the test on HOP-92 NSCLC, 64.3%. The growth in the test with NCI-H522 lung is 74.2%; with A549/ATCC NSCLC, 33.9%; in the test on 786-0 renal, 9.09% (active); with COLO 205 colon, 55.5%.
`C#C[C@]1(O)CC[C@H]2[C@@H]3CC=C4c5nc(Nc6ccccc6[N+](=O)[O-])sc5CC[C@]4(C)[C@H]3CC[C@@]21C`: the growth is 86.5% with NCI-H23 lung; 80.9% in the test on NCI-H226 lung; 72.9% with NCI-H322M lung; 69.2% with HOP-62 NSCLC; 55.7% in the test with NCI-H460 lung; 72.6% in the test on HOP-92 NSCLC. Moreover, the growth in the test with NCI-H522 lung was 73.4%; in the test on A549/ATCC NSCLC, 62.2%; in the test with 786-0 renal, 5.63% (active); in the test with COLO 205 colon, 86.7%.
Consider `COc1ccc(C2=C(c3cn(C)c4ccccc34)C(=O)OC2)cc1OC`, for which the growth in the test with NCI-H23 lung was 54.6%; with NCI-H226 lung, 70.3%; with NCI-H322M lung, 65.5%; in the test with HOP-62 NSCLC it was 31.5%; with NCI-H460 lung it was 29.6%; in the test with HOP-92 NSCLC, 16.4%. Further, the growth with NCI-H522 lung was 13.3%; in the test on A549/ATCC NSCLC, 42.3%; with 786-0 renal, 41.2%; with COLO 205 colon it was 12.6%.
Take `CC(=O)OC[C@]12CC[C@@H]([C@@H](C)C(N)=O)[C@@H]1[C@H]1CC[C@@H]3[C@@]4(C)CC[C@H](OC(C)=O)C(C)(C)[C@@H]4CC[C@@]3(C)[C@]1(C)CC2`: the growth with NCI-H23 lung is -40.3% [100 µM] (active); in the test on NCI-H226 lung, -58.5% [100 µM] (active); in the test with NCI-H322M lung it was -78.2% [100 µM] (active); with HOP-62 NSCLC it was -73% [100 µM] (active); in the test with NCI-H460 lung, -61.8% [100 µM] (active); in the test with HOP-92 NSCLC, -83.1% [100 µM] (active). Also, the growth with NCI-H522 lung is -61.1% [100 µM] (active); in the test on A549/ATCC NSCLC, 9.89% [100 µM] (active); in the test with 786-0 renal it was -74% [100 µM] (active); in the test with COLO 205 colon it was -53% [100 µM] (active).
For the compound `CSc1nc2sc3cc(Cl)c(Cl)cc3n2c(=N)c1C#N`, the growth in the test on NCI-H23 lung was 84.8%; with NCI-H226 lung, 95%; in the test on NCI-H322M lung, 104%; with HOP-62 NSCLC it was 94.7%; in the test with NCI-H460 lung it was 98.7%; with HOP-92 NSCLC it was 98.9%. The growth is 89.4% in the test with NCI-H522 lung, 106% with A549/ATCC NSCLC, 102% in the test with 786-0 renal and 122% with COLO 205 colon.
